Assay results: PubChem BioAssay AID1566 (Sanford-Burnham Center for Chemical Genomics, 2009)
Hit rate of the full screen: of about 290,000 compounds, about 1,800 (0.62%) were called active. Cut-off read from the data, not from the text of the source: active = inhibition above about 50%; inactive = the rest. For the sample, actives were picked, then their nearest neighbours and some compounds at random.

Experiment: NOD2 signaling inhibitors, cell-based, luminescence, uHTS, HEK293 (AID 1566)
Details: HEK293 NOD2/NF-kB luciferase reporter, at 4 µM, stronger effect = higher value

Structure (SMILES) | inhibition
O=C(CCCCn1c(=O)c2ccccc2n(CC(=O)Nc2ccccc2)c1=O)NCc1ccco1 | 3.3% (inactive)
COC(=O)N/N=C/c1ccc([N+](=O)[O-])o1 | -0.6% (inactive)
Cc1cc(OCC(=O)NCCc2ccc(S(N)(=O)=O)cc2)c2c(C)c(C)c(=O)oc2c1 | 8.3% (inactive)
COc1ccc(NC(C)=O)cc1NC(=O)c1ccc2ccccc2c1 | -14.6% (inactive)
COC(=O)C1CCN(C(=O)Cc2ccc(Br)cc2)CC1 | -8.4% (inactive)
COc1ccc(C)cc1Nc1n[n+](-c2ccccc2)c(-c2ccc(N(C)C)cc2)s1 | 8.3% (inactive)
CCOC(=O)CC1C(=O)NCCN1c1nc2c(C)cccn2c(=O)c1/C=C1\SC(=S)N(CC(C)C)C1=O (stereo unspecified) | 51.8% (active)
CC(CCc1ccccc1)NC(=O)C(=O)c1c[nH]c2ccccc12 (stereo unspecified) | 6.1% (inactive)
O=C(Nc1ccc2c(c1)OCO2)c1cc(C2CC2)on1 | -108% (inactive)
O=C(CCS(=O)(=O)c1ccccc1)N1CCN(c2cccc(C(F)(F)F)c2)CC1 | 11.5% (inactive)
Cc1oc(-c2ccc(Cl)cc2)nc1CS(=O)CC(=O)NCCCN1CCN(Cc2ccccc2)CC1 (stereo unspecified) | 61.5% (active)
Cc1cccc(NC(=O)Cn2c(O)c(N=NC(N)=S)c3ccccc32)c1 | -8.5% (inactive)
CCc1oc2ccccc2c1C(=O)CCN1CCCCC1 | 3.9% (inactive)
CCc1ccccc1NC(=O)CN(C)C(=O)CN1C(=O)NC2(CCCCCC2)C1=O | 9.4% (inactive)
COc1ccc(-c2noc(CCCC(=O)O)n2)cc1 | 57.7% (active)
CCCn1cnnc1CNC(=O)C1CCC(=O)N(CCc2ccc(OC)cc2)C1 (stereo unspecified) | -2.5% (inactive)
NC(=O)CN1CCN(CCN2C(=O)c3cccc4cccc(c34)C2=O)CC1 | 1.7% (inactive)
S=C(NCc1ccccc1)NN1CCOCC1 | 1.7% (inactive)
COc1ccc(/C(C)=N/NC(=O)c2nnn(-c3nonc3N)c2-c2ccccc2)cc1 | 6.5% (inactive)
CCc1c(C)sc(NC(=O)c2cc(-c3ccc(O)cc3)on2)c1C#N | 50.7% (active)
Cc1cccc(C(=O)NC(=S)Nc2ccc3[nH]c(=O)[nH]c3c2)c1 | -10.1% (inactive)

Structure (SMILES) | inhibition
Cc1ccc(OCC(=O)c2cc(C)n(C)c2C)c([N+](=O)[O-])n1 | 32.9% (inactive)
Cc1cnn(-c2cc(N/N=C/c3ccc(F)cc3)ncn2)c1 | -26.9% (inactive)
COc1ccc(-n2c(C)cc(C(=O)COC(=O)c3cc(NC(=O)c4cccs4)c(OC)c(OC)c3)c2C)cc1 | 12.4% (inactive)
CCc1cc2c3c(c1)C(C)CC(C)(C)N3C(=O)C2=O (stereo unspecified) | 11.8% (inactive)
Cc1nn(-c2ccccc2)c2nc(C(F)(F)F)[nH]c(=O)c12 | 30.5% (inactive)
CCOC(=O)c1sc2nc(C)nc(NCc3ccccc3)c2c1C | 22% (inactive)
CC1CCN(C(=S)c2cn(Cc3ccccc3F)c3ccccc23)CC1 | 10.5% (inactive)
Cc1nc2ccccc2c(=O)n1N | -3.2% (inactive)
CCCSc1nnc(CSc2nc3ccccc3s2)n1-c1ccccc1 | 2.7% (inactive)
CC(C)=C(NC(=O)c1ccccc1)C(=O)NCc1ccccc1 | -7% (inactive)
CCCCCCCCCc1nc2sc3c(c2c(=O)n1NC(=O)c1ccc([N+](=O)[O-])cc1)CC(C)(C)OC3 | 57% (active)
COc1ccc(-n2ncc3c(N4CCC(C)CC4)ncnc32)cc1 | -97.6% (inactive)
Cc1cc(C(=O)COC(=O)c2cccnc2Cl)c(C)n1CC1CCCO1 (stereo unspecified) | 55.8% (active)
Cc1nnn(C23C[C@@H]4C[C@@H](CC(C(=O)N5CCN(c6ccccc6)CC5)(C4)C2)C3)n1 | -0.7% (inactive)
O=C(O)c1cccc(NC(=S)N/N=C/c2ccccc2OCc2ccc(Br)cc2)c1 | 0.3% (inactive)
O=C(O)CN1C(=O)C2C3CC(C2C1=O)C1C(c2ccc(Cl)cc2)c2sc(=O)[nH]c2SC31 (stereo unspecified) | 3.8% (inactive)
O=C(O)c1cccc(CN2C(=O)S/C(=C/c3cccc([N+](=O)[O-])c3)C2=O)c1 | -10.3% (inactive)
Cc1c(O)nc(SCC(=O)Nc2cccc(C(F)(F)F)c2)n(-c2ccccc2)c1=O | -0.1% (inactive)
O=C(COc1ccc(Cl)cc1Cl)Nc1ccc(Cl)cn1 | -209% (inactive)
COCc1cc(C)nc(SCC(=O)Nc2ccc(N3CCOCC3)cc2)c1C#N | 5% (inactive)
Cc1ccc(S(=O)(=O)N2CCN(CC(=O)Nc3ccc([N+](=O)[O-])cc3)CC2)cc1C | -86.3% (inactive)

Structure (SMILES) | inhibition
C#CCOc1ccc(/C=C2/C(=O)NN(c3ccc(F)cc3)C2=O)cc1OC | 9.7% (inactive)
C=CCN(c1ccc(C(=O)Nc2ccc(NC(C)=O)cc2)cc1)S(C)(=O)=O | 15.2% (inactive)
O=C(CCl)Nc1ccccc1Sc1ccccc1 | -24.6% (inactive)
O=C(COc1cccc(Cl)c1)Nc1nc(-c2ccc(S(=O)(=O)N3CCOCC3)cc2)cs1 | -0.1% (inactive)
Cc1cc(C)c[n+](C(C)C(=O)c2ccc(-c3ccccc3)cc2)c1 (stereo unspecified) | 53.1% (active)
Cn1nccc1C(=O)NC1CCCc2c1cnn2-c1cc(F)cc(F)c1 (stereo unspecified) | 30.4% (inactive)
Cc1cccc(/C=N\NC(=O)c2ccccc2-n2cccc2)c1 | -1.5% (inactive)
COc1ccccc1N/N=C/c1c(CO)cnc(C)c1O | -3.8% (inactive)
O=C(Nc1ccc(Cl)cc1)c1ccc2ncsc2c1 | -66.3% (inactive)
Cc1cccc(Nc2nc(N)nc(CSC(=S)N3CCOCC3)n2)c1 | -21.1% (inactive)
COc1ccc(-n2c3c(cc(C#N)c2=O)C(=O)CCC3)cc1 | 6.2% (inactive)
Brc1cc(Br)c2nc3c(cc2c1)CCC3 | 7.6% (inactive)
Cc1ccc(C)c(Sc2ccc(NC(=O)CCl)cc2)c1 | -19.5% (inactive)
CCCCc1c(C)c(C#N)c2nc3ccccc3n2c1Cl | -34.2% (inactive)
Cc1ccc(Oc2nc3ccccn3c(=O)c2/C=C(\C#N)C(=O)NC2CCS(=O)(=O)C2)c(C)c1 (stereo unspecified) | 0.4% (inactive)
Clc1ccc(-c2nc3n(n2)Cc2ccccc2-3)cc1 | -152% (inactive)
COc1ccc(-n2ncc3c(N4CCCCC4)ncnc32)cc1 | 67.7% (active)
CCOc1ccc(/C=C2\SC(=S)NC2=O)cc1OC | -106% (inactive)
O=C(CCS(=O)(=O)c1ccccc1)NC1CCCCC1 | -43.9% (inactive)
